Data taken from PMC4336329 (PLoS ONE, 2015).
Among all 310,000 compounds or so, about 14,000 (4.5%) showed an effect of 50% or more. Effects have a minus sign here. The full list was thinned out, with strong results kept by preference.

What follows are compounds tested against human ether-à-go-go-related gene (hERG) potassium channel (human, UniProt Q12809) (assay: primary screen, population patch clamp on CHO cells stably expressing hERG; higher = less effect of the substance).
Protocol: Briefly, Chinese hamster ovary (CHO) cells stably expressing the hERG channel were dislodged from tissue culture flasks and dispensed into PPC plates. […] During the recording, background leak currents were estimated by a 100 ms step to -80 mV from an initial holding potential of -70 mV and subtracted from the subsequent current measurement. The campaign was conducted in two phases using slight differences in recording protocol. In the first phase, the initial voltage pulse used a 100 ms step to -30 mV from a holding potential of -70 mV, a 2 s conditioning step to +25 mV, and a 2 s test step to -30 mV. During the second phase of the screen, the potential during the conditioning step was raised to +45 mV. In both phases of the campaign, a secondary voltage pulse was applied using the same parameters as the second phase initial pulse. The initial and secondary pulses were applied in the absence of compound, and upon application of 1 μM and 10 μM test concentrations. […]
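Further: peak tail current of the secondary pulse compared with the same well before compound.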

Sequence of human ether-à-go-go-related gene (hERG) potassium channel (Q12809 whole entry, looked up): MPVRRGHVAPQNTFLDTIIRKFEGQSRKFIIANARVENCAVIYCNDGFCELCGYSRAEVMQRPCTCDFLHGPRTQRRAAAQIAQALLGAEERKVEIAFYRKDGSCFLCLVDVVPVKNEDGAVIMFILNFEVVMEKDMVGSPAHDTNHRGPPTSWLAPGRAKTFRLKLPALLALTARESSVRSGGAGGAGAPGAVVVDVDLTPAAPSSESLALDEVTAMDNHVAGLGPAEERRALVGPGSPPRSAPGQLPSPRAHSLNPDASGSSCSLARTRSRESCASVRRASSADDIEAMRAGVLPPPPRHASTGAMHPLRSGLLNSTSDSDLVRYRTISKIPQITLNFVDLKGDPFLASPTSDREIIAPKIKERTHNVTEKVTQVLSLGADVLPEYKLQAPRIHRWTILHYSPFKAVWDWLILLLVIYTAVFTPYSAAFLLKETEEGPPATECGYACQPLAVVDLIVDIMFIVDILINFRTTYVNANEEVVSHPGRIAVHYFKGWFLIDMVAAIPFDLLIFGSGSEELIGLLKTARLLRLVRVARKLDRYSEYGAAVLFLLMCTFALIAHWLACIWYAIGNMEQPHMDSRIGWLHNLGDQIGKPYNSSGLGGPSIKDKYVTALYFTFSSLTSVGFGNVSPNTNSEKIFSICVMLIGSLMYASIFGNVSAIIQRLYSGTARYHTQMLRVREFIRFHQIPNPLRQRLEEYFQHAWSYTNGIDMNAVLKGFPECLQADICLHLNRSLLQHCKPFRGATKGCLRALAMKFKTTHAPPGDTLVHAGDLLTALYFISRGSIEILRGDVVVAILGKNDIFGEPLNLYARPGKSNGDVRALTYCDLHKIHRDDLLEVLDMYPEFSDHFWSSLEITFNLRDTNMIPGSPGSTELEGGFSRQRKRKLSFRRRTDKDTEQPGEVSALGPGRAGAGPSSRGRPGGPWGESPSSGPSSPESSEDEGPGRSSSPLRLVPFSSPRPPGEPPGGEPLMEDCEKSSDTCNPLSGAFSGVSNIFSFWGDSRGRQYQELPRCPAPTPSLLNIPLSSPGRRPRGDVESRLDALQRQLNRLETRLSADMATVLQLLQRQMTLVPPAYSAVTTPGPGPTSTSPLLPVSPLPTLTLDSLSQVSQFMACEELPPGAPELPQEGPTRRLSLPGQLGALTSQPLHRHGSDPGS

Row | SMILES | hERG current change (%, negative = inhibition) at 10uM [%]
1 | COCCN1CCCC(CNCc2cn(C)nc2-c2ccc(Oc3ccccc3)cc2)C1 (stereo not shown) | -33.2
2 | CCOc1ccc(N(CC(=O)Nc2c(C)n(C)n(-c3ccccc3)c2=O)S(=O)(=O)c2ccc(F)cc2)cc1 | -17.6
3 | Clc1ccc2c(N3CCOCC3)ccnc2c1 | -17.1
4 | COC(=O)CN(C#N)c1nc(NCc2ccccc2)nc(OC)n1 | -1.33
5 | O=C(NCCOc1ccc2ccccc2c1)c1cncc(Br)c1 | 3.79
6 | CC(C)(C)OC(=O)N1CCC(c2c(C(=O)N3CCN(C(=O)c4ccco4)CC3)cnn2-c2cccc(Cl)c2)CC1 | -65.6
7 | Cc1ccc(/C=N/Nc2cc(C)nc(NCc3ccccc3)n2)cc1 | -6.03
8 | CCN1C(=O)/C(=C/c2ccc3c(c2)CCN3CCCCl)C(=O)NC1=S | -3.76
9 | CCn1nnc(NC(=O)C(C)(c2ccccc2)c2ccccc2)n1 | -10.4
10 | O=c1[nH]c(=O)c2nc3c4ccccc4c4ccccc4c3nc2[nH]1 | 4.75
11 | CCOc1cc(CN2CCCC(CO)(Cc3ccc(F)cc3F)C2)ccc1OC (stereo not shown) | -55.9
12 | CCOC(=O)c1cc2oc(C)cc2n1CC(=O)OC1CCCCC1 | -5.5
13 | COCCCn1c(=NC(=O)c2ccncc2)c(C#N)cc2c(=O)n3cccc(C)c3nc21 | -68
14 | CC1CCc2c(sc(NC(=O)CN3CCN(C(=O)c4ccco4)CC3)c2C#N)C1 (stereo not shown) | -41.5
15 | Cc1nc2ccccc2c(=O)n1C1CCCCCC1 | -7.64
16 | Cc1oc(-c2ccc(Cl)cc2)nc1CN1CCCC(C(=O)NCCCN2CCCC2=O)C1 (stereo not shown) | -30.8
17 | Cc1ccc(NS(=O)(=O)c2ccc(C(=O)NCc3cccnc3)cc2)cc1 | -4.14
18 | Cc1ccc(CN2CC(C(=O)N(Cc3nnc(-c4ccccc4Cl)o3)C3CC3)CC2=O)cc1 (stereo not shown) | -45.2
19 | CSc1ccc(CNC(=O)C2Cc3cc(S(=O)(=O)N4CCCCC4)ccc3N2C(C)=O)cc1 (stereo not shown) | -57.1
20 | CC12CC3CC(C)(C1)CC(C(=O)NCc1ccncc1)(C3)C2 | 9.2
21 | CCCc1cc(=O)oc2cc(C)cc(OCc3nn[nH]n3)c12 | 13
22 | C/C=C(/C)C(=O)OC1c2c(ccc3ccc(=O)oc23)OC(C)(C)C1OC(C)=O (stereo not shown) | -71.8

Row | SMILES | hERG current change (%, negative = inhibition) at 10uM [%]
23 | Cc1cccc(N(CC(=O)NCC2CCCO2)C(=O)CCC(=O)Nc2nccs2)c1 (stereo not shown) | 12.9
24 | Cc1cc(Cl)ccc1OCCCC(=O)NCc1ccncc1 | -44.4
25 | CCCCN(CCCC)C(=O)CN(C)S(=O)(=O)c1ccc2c(c1)n(C)c(=O)c(=O)n2C | -37
26 | O=C(O)CC1Sc2nnc(COc3ccc(Cl)cc3)n2N=C1c1ccccc1 (stereo not shown) | 21.2
27 | COC(=O)C(C#N)c1nc2ccccc2nc1N1CCN(Cc2ccc3c(c2)OCO3)CC1 (stereo not shown) | -2.48
28 | O=C(CCCc1ccccc1)c1ccccc1 | 18.5
29 | CCOc1ccc(CCNC(=O)C2CCN(S(=O)(=O)N3CC(C)CC(C)C3)CC2)cc1OCC (stereo not shown) | 20.7
30 | O=S(=O)(c1cccs1)N1CCN(Cc2nc3ccccc3s2)CC1 | -27.8
31 | O=C(COC(=O)c1cc([N+](=O)[O-])ccc1N1CCOCC1)NCc1ccc(Cl)cc1Cl | -63
32 | COc1ccc(CCNC(=O)CCCN2C(=O)c3ccccc3C2=O)cc1 | 2.74
33 | CCc1c(C(=O)NNC(=S)NC2CCCCC2)csc1C | 16.3
34 | Cc1cccc(NC(=O)CSc2nncn2-c2ccccn2)c1 | -1.31
35 | CC1CCN(CCCNC(=O)COc2cc(=O)n(C)c3ccccc23)CC1 | 8.58
36 | O=C(COc1ccc2c3c(c(=O)oc2c1)CCC3)NC1CCN(Cc2ccccc2)CC1 | -24.9
37 | COc1ccccc1N1CCN(CCNC(=O)Nc2cccc(C)c2C)CC1 | -68.8
38 | COc1ccc(NC(=O)CSc2ccc3nnc(-c4ccccn4)n3n2)c(OC)c1 | -25.9
39 | O=[N+]([O-])c1cccc(/C=N/NC2=NCCCCC2)c1 | -83
40 | O=C(C1CCCCC1)N1CCCC(c2nc3c(nnn3Cc3ccccc3)c(=O)[nH]2)C1 (stereo not shown) | -8.73
41 | CN(CC(=O)Nc1ccc(Cl)cc1)CC(=O)Nc1cccc2ccccc12 | -2.26
42 | Cc1ccc(C(=O)NCC(=O)OCC(=O)c2ccccc2)s1 | -12.6
43 | O=C(COC(=O)c1ccc2ncsc2c1)Nc1cccc(Cl)c1 | 2.07
44 | CC1CCCCC1NC(=O)c1ccc(S(=O)(=O)NCC2CCCO2)cc1 (stereo not shown) | -10.7

Row | SMILES | hERG current change (%, negative = inhibition) at 10uM [%]
45 | O=C1OCCN1C(=O)[C@H]1[C@H](c2ccc([N+](=O)[O-])cc2)C(c2cccc(Cl)c2)=NN1c1ccccc1 | 5.99
46 | CC1CCCCC1NC(=O)CCCCCn1c(=S)[nH]c2ccccc2c1=O (stereo not shown) | 7.63
47 | O=C(c1ccc([N+](=O)[O-])cc1)N1CCN(C(=O)c2ccco2)CC1 | -47.4
48 | CCN(CC)c1ccc(NC(=O)CN2CCN(c3ccccn3)CC2)cc1 | -2.86
49 | CCCC(=O)OCC(=O)Nc1cc(Cl)ccc1[N+](=O)[O-] | 16.8
50 | CS(=O)(=O)c1ccc(Cl)c(NC(=O)c2cccc(N3C(=O)CCC3=O)c2)c1 | 0.801
51 | Cc1noc(C)c1COC(=O)CCN1c2ccccc2Sc2ccccc21 | 7.54
52 | COc1ccccc1N1CCN(Cc2nc(-c3ccc(F)cc3)oc2C)CC1 | -65.9
53 | CCN1CCN(C(=O)c2nn(C)c3c2CS(=O)(=O)c2ccccc2-3)CC1 | 12
54 | O=C(c1cn(Cc2ccccc2)c2ccccc12)C1CC1 | 7.67
55 | CN(C)S(=O)(=O)c1ccc(Cl)c(C(=O)NC2CCCCCCC2)c1 | 7.33
56 | CCOc1ccc(CNC(=O)CCC(=O)n2ncc3ccc(Cl)cc32)cc1 | -1.82
57 | CCCc1nc(-c2ccc(-c3ccc(F)cc3)cc2)no1 | 7.85
58 | COc1ccccc1OCCOc1ccc(/C=C2\C(=N)N3N=C(S(C)(=O)=O)SC3=NC2=O)cc1 | 12
59 | CN(CC(=O)Nc1ccc(Cl)c(Cl)c1)C1CCCCC1.O=C(O)C(=O)O | -7.28
60 | COc1cccc(-c2nnc3sc(C4CCCCC4)nn23)c1 | -45.2
61 | CSc1cccc(NC(=O)C2C3C=CC4(O3)C2C(=O)N(CCN2CCOCC2)C4C(=O)NC2CCCCC2)c1 (stereo not shown) | 9.21
62 | Cc1ccccc1S(=O)(=O)Cc1ccc(C(=O)NC2CCCCCC2)o1 | -31.9
63 | COc1ccc(CCN2CCCC(CN(C)Cc3cc(Cl)c(O)c(OC)c3)C2)cc1 (stereo not shown) | -65.7
64 | COc1ccc(NC(=O)C/C(C)=N/NC(=O)c2ccco2)c([N+](=O)[O-])c1 | -33.9
65 | COc1ccccc1NC(=O)CN1CCC(c2nc3ccccc3[nH]2)CC1 | -43.6
66 | CCOc1ccccc1CN1CCN(Cc2cccc3nonc23)CC1CCO (stereo not shown) | -73.3

Row | SMILES | hERG current change (%, negative = inhibition) at 10uM [%]
67 | CNCc1ccccc1Sc1ccc(OC)cc1.Cl | -30.4
68 | COc1ccccc1N1CCN(CCCOc2ccc(F)cc2)CC1 | -71.8
69 | CN1CCN(c2oc(-c3ccccc3Cl)nc2S(=O)(=O)c2ccccc2)CC1 | -47.9
70 | Cc1ccc(S(=O)(=O)N(C)c2ccc(C(=O)NCC3(N(C)C)CCCCC3)cc2)cc1 | -65.4
71 | Cc1cccc(C)c1NC(=O)CSc1nnc(CCCCCNC(=O)OC(C)(C)C)o1 | -17.8
72 | CC(NC(=O)C1CC1)C(c1cccs1)N1CCN(c2ccccc2)CC1 (stereo not shown) | -0.284
73 | OCC[C@@H]1C[C@@H](O)[C@H](O)[C@@]2(Cc3ccccc3CCO2)O1 | 11
74 | CCOc1ccc2oc(C(=O)NCC(C)(C)CN(C)C)c(C)c2c1.Cl | -54.5
75 | CCOC(=O)N1CCN(CC(=O)N2c3ccccc3CC2C)CC1.O=C(O)C(=O)O (stereo not shown) | 10.4
76 | COc1ccc(-n2nc3c(c2NC(=O)CCCCl)CSC3)cc1 | -1.78
77 | O=C(c1noc2c1CCCC2)N1CCC(CO)(Cc2ccccc2Cl)CC1 | -22.9
78 | Cc1cc(=O)oc2cc(OC(C)C(=O)NCCCn3ccnc3)ccc12 (stereo not shown) | 9.44
79 | CN(Cc1cn(C)nc1-c1ccc(Oc2ccccc2)cc1)Cc1cnc2ccccn12 | -54
80 | CCc1nc(CN2CCN(c3ccc(C(F)(F)F)cn3)CC2)c(C)[nH]1 | -55.6
81 | O=c1nc(SCc2cccc(C(F)(F)F)c2)nc2ccccn12 | -37
82 | CN(C)CCSc1nc(-c2ccccc2)nc2c1CCCC2 | -51.3
83 | COc1ccc(C/C(N)=N/OC(=O)Cc2ccccc2)cc1 | -7.03
84 | O=C(Nc1cc(C(F)(F)F)ccc1Cl)C(NCc1ccccc1)c1ccccc1 (stereo not shown) | 2.13
85 | CC(C)Oc1cccc(C(=O)C2CCCN(S(=O)(=O)C(C)C)C2)c1 (stereo not shown) | -21.7
